# An excerpt weighted towards active compounds, which were near 12% of everything screened.
# PI5P4Ka inh – inhibitors of human PI5P4K alpha; P48426; PI5P4Kalpha enzyme, ADP-Glo luminescence, 60 min; stronger effect = lower value; max response, %; hit rate 1.2% among 330,000; AID 652105; active means max response of -50% or lower; inconclusive means between -30% and -50%; inactive means -30% or higher; further: value at the top dose of about 77 µM; on the % scale 0 is the no-effect control and ±100 the full control effect
#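 ADP-Glo luminescence end-point after a 60 min room-temperature kinase reaction. PI5P4Kalpha and substrate in HEPES pH 7.4 buffer with EGTA, 0.1% CHAPS and 5% DMSO; ATP at 5 microM final.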
# JMJD2A Tudor inh – inhibitors of human JMJD2A Tudor domain; O75164; AlphaScreen JMJD2A-Tudor / H3K4me3 peptide binding; Potency, µM (top dose mostly 114 µM), for the others: at the highest dose activity change, negative = inhibition, actives largely listed as inhibitors; hit rate 4.4% among 390,000; AID 504339; further: potency means the concentration at half of the fitted maximal effect; on the % scale 0 is the no-effect control and ±100 the full control effect; nearly all actives have a fitted effect of over 50% in size
# PLK1 PBD block – inhibitors of human PLK1 polo-box domain binding; P53350; Plk1 PBD binding of FITC phosphopeptide, fluorescence polarization; Potency, µM, without a hit: max response, negative = inhibition, actives largely listed as inhibitors; hit rate 2.8% among 360,000; AID 720504; further: potency means the concentration at half of the fitted maximal effect; series mostly up to about 57 µM; on the % scale 0 is the no-effect control and ±100 the full control effect; nearly all actives have a fitted effect of over 65% in size
# Target sequence (P53350 whole entry, looked up, the tested form may be a part): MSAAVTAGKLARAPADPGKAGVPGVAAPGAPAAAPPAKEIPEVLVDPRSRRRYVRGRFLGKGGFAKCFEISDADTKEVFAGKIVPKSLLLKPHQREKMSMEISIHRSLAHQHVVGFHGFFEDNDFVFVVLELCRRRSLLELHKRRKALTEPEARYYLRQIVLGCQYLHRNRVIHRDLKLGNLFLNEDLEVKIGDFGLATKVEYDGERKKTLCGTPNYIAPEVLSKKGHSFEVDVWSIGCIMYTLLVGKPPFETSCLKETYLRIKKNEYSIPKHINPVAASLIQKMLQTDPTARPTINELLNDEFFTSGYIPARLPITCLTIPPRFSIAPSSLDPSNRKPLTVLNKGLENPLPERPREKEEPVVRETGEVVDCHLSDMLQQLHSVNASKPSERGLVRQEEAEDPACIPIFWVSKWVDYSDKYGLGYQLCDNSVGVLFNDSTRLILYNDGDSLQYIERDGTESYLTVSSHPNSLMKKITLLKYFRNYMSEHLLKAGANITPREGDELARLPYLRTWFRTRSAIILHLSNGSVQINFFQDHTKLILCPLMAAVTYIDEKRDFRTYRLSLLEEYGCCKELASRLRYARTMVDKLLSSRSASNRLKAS
# BAZ2B block – BAZ2B (human) inhibition; Q9UIF8; AlphaScreen BAZ2B-H3K14Ac peptide displacement; Potency, µM (highest dose often 114 µM), inactives show at the highest dose activity change, negative = inhibition, hits mostly inhibitors; hit rate 4.4% among 360,000; AID 504333; further: potency means the concentration at half of the fitted maximal effect; on the % scale 0 is the no-effect control and ±100 the full control effect; nearly all actives have a fitted effect of over 60% in size
#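 Inhibition is scored as reduced AlphaScreen emission. The BAZ2B/b-H3(5-23)K14Ac complex (50 nM each) in PBS pH 7.4, 0.01% Tween-20 meets compound (up to 110 uM) for 30 min at RT before bead addition.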
# HP1b chromo inh – inhibitors of HP1-beta chromodomain binding to methylated histone tails. AlphaScreen HP1-beta / biotin-H3K9me3 peptide binding. hit rate 0.56% among 390,000. Potency, µM (series often up to 114 µM), inactives show top-dose activity change, negative = inhibition, most hits filed as inhibitors; further: potency means the concentration at half of the fitted maximal effect; nearly all actives have a fitted effect of over 70% in size
#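 HP1-beta protein (50 nM final) preincubated 30 min at room temperature with biotinylated H3(1-18)K9me3 peptide (50 nM) in PBS pH 7.4, 0.01% Tween-20, then compound added for 30 min. AlphaScreen streptavidin donor/nickel chelate acceptor beads (10 ug/mL final), 30 min dark, luminescence read.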
# G9a inh – blocks human histone lysine methyltransferase G9a | Q96KQ7 | G9a H3K9 monomethylation, AlphaScreen, 2 h | Potency, µM (series often up to 102 µM), for inactives: top-dose activity, negative = inhibition, hits mostly inhibitors | hit rate 8.8% among 350,000 | AID 504332; further: potency means the concentration at half of the fitted maximal effect; on the % scale 0 is the no-effect control and ±100 the full control effect; nearly all actives have a fitted effect of over 75% in size
#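 Using a bead-based AlphaScreen, monomethylated H3K9 product from 2 h room-temperature reactions (G9a 20 nM, peptide 500 nM, SAM 20 uM) was detected with 0.5 ug/mL rabbit anti-H3K9me1 antibody.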
# The depositor's hits bear a star; ? = inconclusive; nt = no result shown; [ ] = another dose, or the depositor's remark. Unless noted, the call rests on the fitted dose curve; in most records, active means well fitted curve in the direction sought with a large enough effect; inconclusive means small, poorly fitted or top-dose-only effect, or another doubt; inactive means no such curve, though single readings can be large; an effect the other way counts as inactive or inconclusive.
SMILES,PI5P4Ka inh,JMJD2A Tudor inh,PLK1 PBD block,BAZ2B block,HP1b chromo inh,G9a inh
O=C(CN1CCN(c2ccccc2F)CC1)c1ccc(O)c(O)c1,5,-20%,0%,-16%,62%,32µM*
CCN(CC(=O)Nc1ccccc1C(F)(F)F)C(=O)c1cc(-c2cccs2)nn1-c1ccccc1,0,-14%,-6%,0%,16%,nt
C=CCn1c(CSc2nnc(-c3ccccc3)n2C)n[nH]c1=S,0,10µM*,-5%,-3%,41%,nt
CN1CCC(Oc2ccccc2Sc2ccc(C(F)(F)F)cc2)CC1,-7,?,0%,79µM*,11%,?
COc1cc(NC(=S)NC(=O)c2ccco2)ccc1NC(=O)C(C)C,6,-13%,-12%,-34%,11%,31%[12.7 µM]
c1c(CC2CCCC2)nnn1C[C@H]1CC[C@@H]([C@@H]2CC[C@H](Cn3cc(CC4CCCC4)nn3)O2)O1,7,-8%,-11%,-26%,31%,40µM*
Cc1c(CCC(=O)NCCc2ccc(Cl)cc2)c(=O)oc2c(C)c(O)ccc12,nt,-1%,nt,2%,59%,9%[59 µM]
CCOC(=O)c1c(C)oc2ncnc(N3CCN(c4ccccc4F)CC3)c12,nt,-7%,nt,-5%,33%,-7%[59 µM]
Cn1c(CCN2CCOCC2)nc2cc(NC(=O)COc3ccc(Cl)cc3)ccc21,-1,1%,-6%,-6%,16%,-11%
CC(=O)c1cccc(NC(=O)C2CCN(S(=O)(=O)c3ccc4c(c3)oc(=O)n4C)CC2)c1,nt,-15%,nt,-4%,27%,?
Cc1c(NC(=O)Nc2ccc(Cl)c(Cl)c2)sc2nc3n(c(=O)c12)CCC(C)CC3 (stereo not drawn),nt,-7%,nt,-1%,30%,3%[59 µM]
Cn1c(-c2ccccc2)cc(=O)cc1-c1ccccc1,2,nt,-8%,nt,nt,nt
Cc1ccccc1C(=O)Oc1cc(N)n(S(C)(=O)=O)n1,-2,-8%,-22%,-17%,40%,-20%
O=C(NCCCN1C(=O)c2ccccc2C1=O)OCc1ccccc1,-6,1%,-4%,nt,14%,nt
Cc1ccccc1NC(=O)CSc1n[nH]c(-c2ccco2)n1,3,-5%,-4%,-20%,25%,-18%
CC(C)COC(=O)N1CCCCC1c1cc(C(=O)NCc2ccccc2)no1 (stereo not drawn),-3,nt,-3%,nt,nt,nt
CCOC(=O)c1ccccc1NS(=O)(=O)c1ccc(N2CCCCS2(=O)=O)cc1,nt,-5%,nt,0%,36%,17%[59 µM]
Cc1ccc2oc(C(=O)Nc3nc(-c4ccc(F)cc4)ns3)c(C)c2c1,nt,-12%,nt,-7%,31%,-3%[59 µM]
C/C(CC(C)(C)c1ccccc1)=N\NS(=O)(=O)c1ccccc1,-6,-7%,-4%,-22%,39%,25µM*
CCc1nc2c(OCc3cc(Cl)cc(Cl)c3)cccn2c1N(C=O)Cc1ccc(OC)cc1,5,nt,3%,nt,nt,nt
CCn1nc(NS(=O)(=O)c2ccccc2)c2cc3ccccc3nc21,-13,?,27µM*,-9%,14%,15%
CCOC(=O)C(NC(=O)c1ccccc1Cl)(Nc1sc2c(c1C(N)=O)CCC2)C(F)(F)F (stereo not drawn),1,-20%,?,-1%,17%,28µM*
CCSC1=C(C#N)C2(CCCCC2)C(C#N)C(=O)N1 (stereo not drawn),nt,-13%,-3%,nt,28%,-4%[59 µM]
CN(Cc1ccco1)S(=O)(=O)c1ccc(CN2C(=O)c3cccnc3C2=O)s1,2,32µM*,27µM*,-36%[57.1 µM],10%,?
CCCc1nnc(NC(=O)CCCN2C(=O)c3ccccc3C2=O)s1,-20,-24%[11.4 µM],27µM*,10%,-1%,1%[12.7 µM]
SMILES,PI5P4Ka inh,JMJD2A Tudor inh,PLK1 PBD block,BAZ2B block,HP1b chromo inh,G9a inh
CC(C)(C)Cc1nnc(NC(=O)CN2C(=O)c3ccccc3C2=O)s1,-15,-1%,?,-26%,?,35µM*
Cc1coc2cc3oc(=O)c(CCC(=O)N4C[C@H]5C[C@@H](C4)c4cccc(=O)n4C5)c(C)c3cc12,5,-6%,-1%,-29%,38%,8%[12.7 µM]
Cn1c(=O)c2c(-c3ccccc3)n(-c3cccc(C#N)c3)cc2n(C)c1=O,nt,-28%,nt,-8%,13%,?
COc1ccc(-n2c(CNC(=O)c3cccs3)n[nH]c2=S)cc1,-9,22µM*,-22%,-4%,5%,20µM*
CCc1ccc(NC(=O)CCn2c(-c3ccc(OC)cc3)cc(C(C)=O)c2C)cc1,nt,-21%,nt,-27%,31%,?
O=C(COC(=O)CNC(=O)c1ccc(Br)cc1)Nc1nnc(-c2ccccc2)o1,1,-12%,2%,-3%,42%,?
O=C(Oc1c(Br)cc([N+](=O)[O-])cc1Br)c1cccnc1,-15,?,19µM*,?,-36%,?
Cc1nnc(NC(=O)c2ccc(S(=O)(=O)N3CC(C)OC(C)C3)cc2)o1 (stereo not drawn),-3,2.8µM*,-7%,25µM*,34%,8%
CCC(=O)Nc1ccc2c(c1)OC[C@@H](C)N(Cc1cccc(F)c1)C[C@@H](C)[C@@H](OC)CN(C)C2=O,0,nt,-10%,nt,nt,nt
O=C(CCC1N=C2c3ccccc3N=C(SCc3ccccc3F)N2C1=O)NCc1ccccc1 (stereo not drawn),nt,-13%,nt,2%,28%,-2%[59 µM]
O=C(Nc1nc(=S)ss1)c1ccc(Cl)cc1Cl,?,-4%[57.1 µM],15µM*,-27%,?,?
O=C(CC1C(=O)CCCC1=O)c1ccccc1,-9,-9%,-27%,-34%,38%,45µM*
O=C(Nc1ccnc(=O)[nH]1)c1sc2ccccc2c1Cl,-14,-12%[11.4 µM],27µM*,-14%,1%,14%[12.7 µM]
CCOC(=O)C1CCN(c2c(C(=O)c3ccc(OCC)cc3)cnc3ccc(OC)cc23)CC1,nt,?,nt,?,-11%,?
COc1cc(NS(=O)(=O)c2ccc(NC(=S)NC(=O)c3sc4ccccc4c3Cl)cc2)nc(OC)n1,-27,-33%,?,50µM*,?,?
Cc1ccc(-c2nc3ccc(C)cn3c2CC2CCCCC2)cc1,1,nt,-3%,nt,nt,nt
COc1cc(/C=C2\C(=N)N3N=CSC3=NC2=O)ccc1OS(=O)(=O)c1ccccc1,?,-24%,?,1%,23%,?
Cc1ccc(N/N=C(\C#N)C(N)=S)c(C)c1,-24,45µM*,19µM*,?,?,10µM*

# Screening results (PubChem BioAssay)
